{"source": "ChEMBL document CHEMBL4513216", "about": "“Probing the Open Global Health Chemical Diversity Library for Multistage-Active Starting Points for Next-Generation Antimalarials” (ACS Infect Dis, 2020)", "note": "Among all 69,000 compounds or so, about 8,600 (12%) showed an effect of 50% or more. What follows is part of a selection rich in strong results, with near analogues and random picks from the rest."}
{"test_system": "Plasmodium berghei", "assay": "Screen against P. berghei liver stage (PbLuc), transformed with Luciferase, at 10uM", "type": "functional, HepG2", "details": "tested at 10 uM", "units": {"INHIBITION": "%"}}
{"smiles": "O=C(C1CCCO1)N1CCC2(CC1)COCCN(Cc1cccnc1)C2", "note": "(stereo not drawn)", "INHIBITION": 12.2}
{"smiles": "O=C(c1ccc(CNC2CCSC2)cc1)N1CCCC1", "note": "(stereo not drawn)", "INHIBITION": -4.12}
{"smiles": "COCCn1ccc(NCc2sccc2C)n1", "INHIBITION": -60.1}
{"smiles": "CCS(=O)(=O)NCCN(CCO)C1CCc2ccccc21", "note": "(stereo not drawn)", "INHIBITION": 29.4}
{"smiles": "Cc1cc(C)n(CC(=O)N2CCC(Nc3cccnn3)CC2)n1", "INHIBITION": -7.95}
{"smiles": "Cn1ccc(C(=O)N2C[C@@H]3CCN(c4cnccn4)C[C@@H]3C2)n1", "INHIBITION": 24}
{"smiles": "CNC(=O)c1cc2c(nc1NCC1CC1)CCN(S(C)(=O)=O)CC2", "INHIBITION": -8.94}
{"smiles": "Cc1cc(C)n(CC(C)CNC(=O)NCc2csc(C)n2)n1", "note": "(stereo not drawn)", "INHIBITION": 35.4}
{"smiles": "c1cc(-c2nc3c(c(NCCn4ccnn4)n2)CCNCC3)ccn1", "INHIBITION": 72.1}
{"smiles": "COCCO[C@H]1CCN(C(=O)c2ccno2)[C@H]1Cc1ccncc1", "INHIBITION": 18.3}
{"smiles": "Cc1ccc(CN2CCN(C(=O)CCc3nc(Cl)n[nH]3)CC2=O)cc1", "INHIBITION": 29.4}
{"smiles": "CC(C)C(=O)NC1CCCc2nc(N3CCOCC3)ncc21", "note": "(stereo not drawn)", "INHIBITION": 18.3}
{"smiles": "Cc1csc(CN(C)C(=O)Nc2cnn(CC3CCCO3)c2)n1", "note": "(stereo not drawn)", "INHIBITION": 0.825}
{"smiles": "Cc1csc(N2CCN(Cc3cnc(C)s3)CC2C)n1", "note": "(stereo not drawn)", "INHIBITION": 21.6}
{"smiles": "O=C(O)[C@]12CCCN(C3CCOC3)C[C@H]1CN(c1ncccn1)C2", "note": "(stereo partly drawn)", "INHIBITION": 31.2}
{"smiles": "Cc1cc(C)n(CC2CCCN2C(=O)CCNc2ncccn2)n1", "note": "(stereo not drawn)", "INHIBITION": -9.4}
{"smiles": "O=C1NC(c2cccnc2)=NC12CCN(CCCc1ccccc1)CC2", "INHIBITION": 58.7}
{"smiles": "N#Cc1ccccc1N1CCCN(C(=O)CCc2ccsc2)CC1", "INHIBITION": 19.2}
{"smiles": "Cc1nn(-c2ccccc2)cc1C(=O)N1CCCC1c1cnn(C)c1", "note": "(stereo not drawn)", "INHIBITION": 43.3}
{"smiles": "CNc1nc(N2CCN(CC=C(C)C)C(CCO)C2)nc2c1CCC2", "note": "(stereo not drawn)", "INHIBITION": 68.6}
{"smiles": "O=C([C@@H]1COC[C@H]2CN(C3CCCCC3)C[C@H]21)N1CCOCC1", "INHIBITION": 7.7}
{"smiles": "Cc1noc(C(C)N2CCC(c3nc4ccccc4[nH]3)CC2)n1", "note": "(stereo not drawn)", "INHIBITION": 35.4}
{"smiles": "Cn1cc(CNCC2(O)CCCN(Cc3ccc(F)c(F)c3)C2=O)cn1", "note": "(stereo not drawn)", "INHIBITION": -34}
{"smiles": "CC(CCc1ccc(F)c(F)c1)NS(=O)(=O)Cc1ccon1", "note": "(stereo not drawn)", "INHIBITION": 53.5}
{"smiles": "O=C(Cc1cnc(-c2c(Cl)cccc2Cl)s1)N1CCOCC1", "INHIBITION": 19.3}
{"smiles": "O=C(COc1ccc2c(c1)CCC2)NCc1ccco1", "INHIBITION": 33.2}
{"smiles": "Cn1cc(-c2c(C#N)c(N)nc3c2CCc2[nH]ccc2-3)cn1", "INHIBITION": 60.1}
{"smiles": "Cc1cc(C[C@@H]2COC[C@H]2NCc2ccc(Cl)c(Cl)c2)on1", "INHIBITION": 50.8}
{"smiles": "Cc1ccccc1CSc1nc(N)cc(N2C[C@H](O)[C@@H](N(C)C)C2)n1", "INHIBITION": 58.2}
{"smiles": "CC(C)NC(=O)[C@@H]1CC[C@@H]2[C@@H](CCN2Cc2cn(C)c3ccccc23)O1", "INHIBITION": 65.1}
{"smiles": "COc1nccnc1N1CCC2(CCCN(C(C)C)C2=O)C1", "note": "(stereo not drawn)", "INHIBITION": -9.17}
{"smiles": "COCCN1CCN(CC(=O)N(C)Cc2ccsc2)CC1C", "note": "(stereo not drawn)", "INHIBITION": -39.2}
{"smiles": "c1nc(N2CCCC(Cn3cncn3)C2)c2ccsc2n1", "note": "(stereo not drawn)", "INHIBITION": -17.3}
{"smiles": "O=C(Cc1csc(-c2ccccc2F)n1)NCc1cccc(C(=O)O)c1", "INHIBITION": 0.29}
{"smiles": "CCCS(=O)(=O)N1CCN(c2cc(-n3cccc3)nc(C)n2)CC1", "INHIBITION": 34.5}
{"smiles": "Cc1nsc(N2CCN(CC(=O)N(C3CC3)C(C)C3CC3)CC2)n1", "note": "(stereo not drawn)", "INHIBITION": 22.6}
{"smiles": "Cc1cc2ccncc2n1CC1(O)CCN(C(=O)c2ccncc2)CC1", "INHIBITION": 7.19}
{"smiles": "Nc1nnnn1NCc1cccc(Cl)c1Cl", "INHIBITION": 61.5}
{"smiles": "CCn1nc(C)c(CN(CCOC)C(=O)c2ccc(=O)[nH]n2)c1C", "INHIBITION": -65}
{"smiles": "CS(=O)(=O)NCc1cncc2c1CCN(CC1CCOC1)C2", "note": "(stereo not drawn)", "INHIBITION": 53.4}
{"smiles": "CNc1nc(CNC(=O)Nc2cccc(C(C)OC)c2)cs1", "note": "(stereo not drawn)", "INHIBITION": 13.957}
{"smiles": "CS(=O)(=O)N1CCCC12CCCN(C(=O)c1ccc[nH]1)C2", "note": "(stereo not drawn)", "INHIBITION": -24.8}
{"smiles": "O=c1c2ccccc2ncn1Cc1cc(C2CC2)[nH]n1", "INHIBITION": 18.5}
{"smiles": "Cc1sc(C(=O)NC(C)C)cc1S(=O)(=O)N(C)C", "INHIBITION": -16.8}
{"smiles": "CN1CC2(CCN(c3ncnc4c3CCNC4)CC2)OC1=O", "INHIBITION": 49.5}
{"smiles": "Cc1nn(C(C)(C)C)c(=O)n1CC(=O)NC(C)(C)C", "INHIBITION": -53.6}
{"smiles": "Cc1nc(CN2CCN(C(=O)C(c3ccccc3C)N(C)C)CC2)no1", "note": "(stereo not drawn)", "INHIBITION": 6.66}
{"smiles": "FC(F)(F)c1ccc2nc([C@H]3CCN(C4CCCCC4)C3)[nH]c2c1", "INHIBITION": 73.7}
{"smiles": "CN1CCC(c2cncc(-c3cccc(Cl)c3)n2)CC1", "INHIBITION": 19.6}
{"smiles": "CCCN1CCN(C(=O)c2ccn(COc3ccc(F)cc3)n2)CC1", "INHIBITION": 2.69}
{"smiles": "O=C(NCCNS(=O)(=O)N1CCCCCC1)c1ncccc1O", "INHIBITION": -13.6}
{"smiles": "COCCO[C@H]1CCN(C(=O)NC2CC2)[C@H]1Cc1cnn(C)c1", "INHIBITION": 62.8}
{"smiles": "CCC(C)CS(=O)(=O)NC(=O)C1CCC1", "note": "(stereo not drawn)", "INHIBITION": 62.3}
{"smiles": "Cc1nnc2n1CC(CNc1ncnc3ccccc13)CC2", "note": "(stereo not drawn)", "INHIBITION": 22}
{"smiles": "Cc1c(C(=O)N2CCS(=O)(=O)CC2)nnn1-c1ccc2ncccc2c1", "INHIBITION": 46.6}
{"smiles": "CCC[C@H]1CN(S(C)(=O)=O)C[C@@H]1NC(=O)Cc1ccc(F)cc1C", "INHIBITION": 30.3}
{"smiles": "N#CCCN(CC1CCCO1)C(=O)c1ccc(C#N)cc1", "note": "(stereo not drawn)", "INHIBITION": -5.31}
{"smiles": "CCOCCN1Cc2cnn(C)c2C(COCC)C1", "note": "(stereo not drawn)", "INHIBITION": 42.7}
{"smiles": "CCN(CC)C(=O)CCNC(=O)N(C)Cc1ccc(SC)c(OC)c1", "INHIBITION": 8.97}
{"smiles": "Cc1cc(CNc2ccccc2N2CCCCC2)no1", "INHIBITION": 28.6}
{"smiles": "COCCNS(=O)(=O)c1ccc(CNc2ncccc2C#N)cc1", "INHIBITION": 48.4}
{"smiles": "CC(C)CNC(=O)N1C[C@@H]2C[C@H](C(=O)NCc3ccccc3)[C@H](C1)O2", "INHIBITION": -7.2}
{"smiles": "O=C(c1cncs1)N1CCOCC(Cc2ccccn2)C1", "note": "(stereo not drawn)", "INHIBITION": 13.94}
{"smiles": "CCN1CCN(Cc2nc(CCc3ccccc3)n[nH]2)CC1", "INHIBITION": 56.5}
{"smiles": "COc1cc(CNC(=O)CNc2cc(Cl)ccc2OC)ccn1", "INHIBITION": 14.4}
{"smiles": "CCc1c(C)nc(-n2nc(-c3cccs3)cc2N)[nH]c1=O", "INHIBITION": -90.8}
{"smiles": "Cc1nn(CN(CC2CCOC2)C2CC2)c(=O)c2ccccc12", "note": "(stereo not drawn)", "INHIBITION": 8.86}
{"smiles": "CCCc1nccn1-c1ccc(C(C)O)cc1", "note": "(stereo not drawn)", "INHIBITION": -20.6}
